# Measured values reported in the supplement of paper PMC6089552.
# The whole screen tested about 3,200 compounds, of which about 300 (9.4%) showed activity. Shown is part of a subset that was picked to be rich in actives. Unmarked numbers belong to inactive results.
# Test system: A673/TR/shEF
# Experiment: cell viability (LOESS-normalised, relative to median of negative controls) (log2 ratio); higher = more viable cells (less compound effect), active = hit call of the paper (over 3 MAD below the median)
# Conditions: treatment time: 72 h
# Outline: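 Doxycycline, present or absent from 24 h before compounds, was used to induce EWS-FLI1 shRNA knockdown in A673/TR/shEF Ewing sarcoma cells at 1,500 per well in 384-well plates. Cells then received library compounds at two or more concentrations, or DMSO controls, for three days. Viability was measured by CellTiter-Glo luminescence on an Envision reader, and per-plate LOESS correction, division by the negative-control median and log2 transformation followed.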
# [1] = 0.103 µM, library screen: screen3, EWS-FLI1 expression: high (no doxycycline)
# [2] = 0.103 µM, library screen: screen3, EWS-FLI1 expression: low (doxycycline-induced shRNA knockdown)
# [3] = 0.308 µM, library screen: screen3, EWS-FLI1 expression: high (no doxycycline)
# [4] = 0.308 µM, library screen: screen3, EWS-FLI1 expression: low (doxycycline-induced shRNA knockdown)
# [5] = 0.926 µM, library screen: screen3, EWS-FLI1 expression: high (no doxycycline)
# [6] = 0.926 µM, library screen: screen3, EWS-FLI1 expression: low (doxycycline-induced shRNA knockdown)
# [7] = 2.8 µM, library screen: screen3, EWS-FLI1 expression: high (no doxycycline)
# [8] = 2.8 µM, library screen: screen3, EWS-FLI1 expression: low (doxycycline-induced shRNA knockdown)
# [9] = 8.3 µM, library screen: screen3, EWS-FLI1 expression: high (no doxycycline)
# [10] = 8.3 µM, library screen: screen3, EWS-FLI1 expression: low (doxycycline-induced shRNA knockdown)
# [11] = 25 µM, library screen: screen3, EWS-FLI1 expression: high (no doxycycline)
# [12] = 25 µM, library screen: screen3, EWS-FLI1 expression: low (doxycycline-induced shRNA knockdown)
# [13] = 0.25 µM, library screen: screen1, EWS-FLI1 expression: high (no doxycycline)
# [14] = 0.25 µM, library screen: screen1, EWS-FLI1 expression: low (doxycycline-induced shRNA knockdown)
# [15] = 2.5 µM, library screen: screen1, EWS-FLI1 expression: high (no doxycycline)
# [16] = 2.5 µM, library screen: screen1, EWS-FLI1 expression: low (doxycycline-induced shRNA knockdown)
# [17] = 0.25 µM, library screen: screen2, EWS-FLI1 expression: high (no doxycycline)
# [18] = 0.25 µM, library screen: screen2, EWS-FLI1 expression: low (doxycycline-induced shRNA knockdown)
# [19] = 2.5 µM, library screen: screen2, EWS-FLI1 expression: high (no doxycycline)
# [20] = 2.5 µM, library screen: screen2, EWS-FLI1 expression: low (doxycycline-induced shRNA knockdown)
structure (smiles),measurement,setting,value
CC1=C2C[C@H]3[C@@H](CC=C4C[C@@H](O)CC[C@@]43C)[C@@H]2CC[C@]12O[C@@H]1C[C@H](C)CN[C@H]1[C@H]2C,cell viability (log2),[1],0.00521
same,cell viability (log2),[2],0.0036
same,cell viability (log2),[3],0.012
same,cell viability (log2),[4],0.0389
same,cell viability (log2),[5],-0.00313
same,cell viability (log2),[6],0.0472
same,cell viability (log2),[7],0.0157
same,cell viability (log2),[8],0.0183
same,cell viability (log2),[9],-0.0322
same,cell viability (log2),[10],0.102
same,cell viability (log2),[11],-0.00963
same,cell viability (log2),[12],0.053
Cc1cccc(CN2CCN(Cc3ccc(F)cc3)CC2)c1,cell viability (log2),[13],0.0688
same,cell viability (log2),[14],0.0518
same,cell viability (log2),[15],0.143
same,cell viability (log2),[16],0.0989
C[C@H]1OC[C@@H](C[N+](C)(C)C)O1,cell viability (log2),[17],0.185
same,cell viability (log2),[18],0.123
same,cell viability (log2),[19],0.146
same,cell viability (log2),[20],0.0964
C[C@H]1O[C@@H](C[N+](C)(C)C)CS1,cell viability (log2),[17],0.209
same,cell viability (log2),[18],0.0237
same,cell viability (log2),[19],-0.0233
same,cell viability (log2),[20],0.035
O=C(OC1CC2CCC(C1)[N+]21CCCC1)C(O)(c1ccccc1)c1ccccc1 (stereo not drawn),cell viability (log2),[1],0.0271
same,cell viability (log2),[2],0.0529
same,cell viability (log2),[3],0.0379
same,cell viability (log2),[4],0.0384
same,cell viability (log2),[5],-0.0177
same,cell viability (log2),[6],0.0427
same,cell viability (log2),[7],0.0921
same,cell viability (log2),[8],0.0957
same,cell viability (log2),[9],0.022
same,cell viability (log2),[10],0.0679
same,cell viability (log2),[11],0.0665
same,cell viability (log2),[12],0.0295
C=C1[C@H]2CCC3[C@@](CC[C@@H]4[C@H](C(=O)O)C[C@@H](O[C@H]5O[C@H](CO)[C@@H](OS(=O)(=O)O)[C@H](OS(=O)(=O)O)[C@H]5OC(=O)CC(C)C)C[C@@]34C)(C2)[C@H]1O (stereo partly drawn),cell viability (log2),[13],0.138
same,cell viability (log2),[14],0.098
same,cell viability (log2),[15],0.0683
same,cell viability (log2),[16],0.0267
COc1nc(NC(C)C)nc(NC(C)C)n1,cell viability (log2),[13],-0.00161
same,cell viability (log2),[14],0.0381
same,cell viability (log2),[15],0.104
same,cell viability (log2),[16],0.186
COC(=O)/C=C(\C)OP(=O)(OC)OC,cell viability (log2),[13],-0.00893
same,cell viability (log2),[14],-0.0133
same,cell viability (log2),[15],0.034
same,cell viability (log2),[16],0.0603
CCC(C)C(OC(C)=O)C(=O)O[C@H]1[C@H](O)C2[C@@]3(C)C=CC(=O)C(C)(C)C3C[C@@H](OC(=O)C(O)C(C)C)[C@@]2(C)[C@@]23O[C@@H]2C[C@@H](c2ccoc2)[C@]13C (stereo partly drawn),cell viability (log2),[13],0.0564
same,cell viability (log2),[14],0.0957
same,cell viability (log2),[15],0.0934
same,cell viability (log2),[16],0.141
CN(C)[C@@H]1C(=O)C(C(N)=O)=C(O)[C@@]2(O)C(=O)C3=C(O)c4c(O)cccc4[C@@](C)(O)[C@H]3[C@H](O)[C@@H]12,cell viability (log2),[1],0.0702
same,cell viability (log2),[2],0.0143
same,cell viability (log2),[13],0.0991
same,cell viability (log2),[14],0.163
same,cell viability (log2),[3],0.0382
same,cell viability (log2),[4],0.159
same,cell viability (log2),[5],0.119
same,cell viability (log2),[6],0.101
same,cell viability (log2),[15],0.158
same,cell viability (log2),[16],0.172
same,cell viability (log2),[7],0.158
same,cell viability (log2),[8],0.126
same,cell viability (log2),[9],0.103
same,cell viability (log2),[10],0.0656
same,cell viability (log2),[11],0.0616
same,cell viability (log2),[12],0.0848
CN(C)[C@@H]1C(=O)C(C(N)=O)=C(O)[C@@]2(O)C(=O)C3=C(O)c4c(O)cccc4[C@@](C)(O)[C@H]3C[C@@H]12,cell viability (log2),[13],-0.127 (active)
same,cell viability (log2),[14],0.111
same,cell viability (log2),[15],-0.0332
same,cell viability (log2),[16],0.155
CN1Cc2c(ccc3c2OCO3)[C@@H]2[C@H]1c1cc3c(cc1C[C@@H]2O)OCO3,cell viability (log2),[13],0.0821
same,cell viability (log2),[14],0.0876
same,cell viability (log2),[15],-0.0483
same,cell viability (log2),[16],0.0764
Ic1ccccc1CN[C@H]1C2CCN(CC2)[C@H]1C(c1ccccc1)c1ccccc1,cell viability (log2),[17],0.128
same,cell viability (log2),[18],0.206
same,cell viability (log2),[19],0.245
same,cell viability (log2),[20],0.191
CC1(C)C(=O)C=C[C@]2(C)C1=C(O)C(=O)[C@@]1(C)[C@H]2CC[C@]2(C)[C@@H](c3ccoc3)C[C@@H]3O[C@]312,cell viability (log2),[13],0.0131
same,cell viability (log2),[14],0.0981
same,cell viability (log2),[15],-0.0522
same,cell viability (log2),[16],0.0901
CCCC(C)C1(CC)C(=O)NC(=S)NC1=O (stereo not drawn),cell viability (log2),[13],0.047
same,cell viability (log2),[14],-0.0503
same,cell viability (log2),[15],0.164
same,cell viability (log2),[16],0.136
CNC(=O)Oc1cccc2c1OC(C)(C)O2,cell viability (log2),[13],0.147
same,cell viability (log2),[14],0.159
same,cell viability (log2),[15],0.155
same,cell viability (log2),[16],0.0893
CCCCCC[C@H]1C(=O)O[C@H](C)[C@H](NC(=O)c2cccc(NC=O)c2O)C(=O)O[C@@H](C)[C@@H]1OC(=O)CC(C)C,cell viability (log2),[13],-0.888 (active)
same,cell viability (log2),[14],-0.636 (active)
same,cell viability (log2),[15],-1.71 (active)
same,cell viability (log2),[16],-0.774 (active)
Cc1ccc2cc3c(ccc4ccccc43)c3c2c1CC3,cell viability (log2),[13],0.0577
same,cell viability (log2),[14],-0.00243
same,cell viability (log2),[15],0.111
same,cell viability (log2),[16],0.12
CC(C)Oc1cccnc1N(C)C1CCN(Cc2ccc(I)cc2)CC1,cell viability (log2),[17],0.0944
same,cell viability (log2),[18],0.0215
same,cell viability (log2),[19],0.21
same,cell viability (log2),[20],0.0697
CC(C)N(C(=O)CCl)c1ccccc1,cell viability (log2),[13],0.0295
same,cell viability (log2),[14],0.0848
same,cell viability (log2),[15],0.154
same,cell viability (log2),[16],0.0575
